# Test results from PubChem BioAssay.
# Values joined by “and” are separate entries in the source; they are usually repeats but may differ in a detail not shown here. Equal entries are not always repeated. Inconclusive results are not listed. Active and inactive are the calls of the source.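 Rule for the calls, unless noted: active = compounds whose cell count with miR-34 switched on is under 0.7 times the count with it off; inactive = the rest.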
# What was measured:
# [1] = P. berghei load reduction in hepatocytes – cell-based, HepG2, luciferase luminescence, HepG2 viability, primary screen (AID 624349; in the data active = parasite load remaining mostly below about 12%, no sharp cut-off; inactive = mostly above about 10%;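 note: 100% = mean of DMSO negative control wells on the same plate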); details: P. berghei liver stage in HepG2, luciferase luminescence, concentration not given here; parasite load remaining: stronger effect = lower value; viability: measured here: HepG2 viability without parasites
# [2] = EMT-state selective cytotoxicity in co-culture – imaging, PC-3E GFP, TEM4-18 mCherry, primary screen (AID 1345086;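 active = compounds killing one labelled cell type while sparing the other, by normalised counts and ratio limits, not self-fluorescent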;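 for all read-outs here: cells exposed to compound for 72 h before imaging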;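 for red/green cell ratio (normalised): normalised mesenchymal count divided by normalised epithelial count so high means epithelial killing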); details: PC-3E GFP / TEM4-18 mCherry co-culture, imaging cell counts, at 1 µM; for red/green cell ratio (normalised): actives lie on both sides, counts scaled to control wells, 1 = unselective
# [3] = viability loss in pontine glioma line – cell-based, SU-DIPG-XVII, MIPE5.0, CellTiter-Glo, qHTS, dose response (AID 1347060; cut-off not given, nearly all actives have AC50 up to about 26 µM); details: CellTiter-Glo ATP luminescence
# [4] = viability loss in pontine glioma line – cell-based, SU-DIPG-XIII, MIPE4.0, CellTiter-Glo, qHTS, dose response (AID 1347061; cut-off not given, nearly all actives have AC50 up to about 37 µM;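 note: cells exposed to compound for 48 hours before readout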); details: CellTiter-Glo ATP luminescence
# [5] = viability loss in pontine glioma line – cell-based, SU-DIPG-IV, MIPE4.0, CellTiter-Glo, qHTS, dose response (AID 1347063; cut-off not given, nearly all actives have AC50 up to about 30 µM;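 note: compound exposure lasted 48 hours before the viability readout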); details: CellTiter-Glo ATP luminescence
# [6] = viability loss in pontine glioma line – cell-based, SU-DIPG-XXV, MIPE5.0, CellTiter-Glo, qHTS, dose response (AID 1347065; cut-off not given, nearly all actives have AC50 up to about 26 µM;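 note: cells exposed to compound for 48 hours before ATP readout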); details: CellTiter-Glo ATP luminescence
# [7] = growth inhibition of DIPG cells – cell-based, MIPE4.0 library, CellTiter-Glo luminescence, qHTS (AID 1347066; cut-off not given, nearly all actives have AC50 up to about 30 µM;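 note: cells exposed to compound for 48 hours before readout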); details: SU-DIPG-VI viability, CellTiter-Glo ATP luminescence
# [8] = JHH-DIPG-1 glioma cell viability, MIPE5.0 library, CellTiter-Glo luminescence, qHTS (AID 1347067; cut-off not given, nearly all actives have AC50 up to about 26 µM;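 note: cells exposed to compound for 48 hours before readout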); details: JHH-DIPG-1 glioma viability, CellTiter-Glo ATP luminescence
# [9] = growth inhibition of DIPG cells – cell-based, MIPE5.0 library, qHTS (AID 1347068; cut-off not given, nearly all actives have IC50 up to about 30 µM); details: SU-DIPG-XXV viability
# [10] = viability loss with induced miR-34 in A549 – imaging, A549 dox-inducible miR-34, nuclei and caspase counts, primary screen (AID 1347080); details: A549 miR-34 inducible, Hoechst nuclei count, 48 h
# [11] = compounds altering circadian rhythm period length – cell-based, LOPAC library, luminescence reporter (AID 2774; call rule not given here;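 note: values are relative to mean of DMSO wells on each plate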); details: circadian reporter cells, at 7 µM, actives lie on both sides
# [12] = system: Hepatitis C virus NS3 helicase; assay: blockers of NS3h binding to ssDNA – biochemical, fluorescence polarization, LOPAC1280 library, primary screen (AID 687035; in the data active = inhibition above about 37%); details: Purified HCV NS3 helicase, Cy5-dT15 ssDNA binding fluorescence polarization; stronger effect = higher value; concentration not given here
# [13] = compounds altering Cy5-DNA-NS3h complex signal – biochemical, LOPAC1280, artefact control for HCV NS3 helicase inhibitor project (AID 687037; call rule not given here); details: Cy5-DNA-NS3h complex fluorescence interference counterscreen
# [14] = viability loss in pontine glioma line – cell-based, JHH-DIPG-1, MIPE4.0, CellTiter-Glo, qHTS, dose response (AID 1347062; cut-off not given, nearly all actives have AC50 up to about 27 µM); details: JHH-DIPG-1 viability, CellTiter-Glo ATP luminescence
# [15] = blockers of cellular phospholipid synthesis – cell-based, LOPAC library, screen 4, primary screen (AID 1347384; call rule not given here); details: animal cells, phospholipid biosynthesis inhibition screen; at 10 µM
# [16] = galactose survival enhancers in mitochondrial complex I cybrids – cell-based, galactose medium, ATP luminescence, primary screen (AID 1645843;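 active = z-score of at least 1.8 in each of two replicates, scored against plate mean and spread of sample wells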;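 note: positive z means more ATP and so rescue of galactose-driven cybrid death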); details: complex I mutant cybrid cells, 72 h, stronger effect = higher value
# [17] = viability loss in pontine glioma line – cell-based, SU-DIPG-XIII, MIPE5.0, CellTiter-Glo, qHTS, dose response (AID 1347064; cut-off not given, nearly all actives have AC50 up to about 23 µM); details: CellTiter-Glo ATP luminescence
# [18] = measured here: epithelial PC-3E GFP cell survival
# [19] = measured here: mesenchymal TEM4-18 mCherry cell survival
# [20] = stronger effect = lower value, cell number ratio, induced over uninduced
# [21] = measured here: relative caspase fold change +Dox/-Dox
# [22] = measured here: total cells with miR-34 induction, stronger effect = lower value
# [23] = measured here: total cells without miR-34 induction
smiles,measurement,setting,value
C[C@]12CCC3c4ccc(O)cc4CCC3C1CCC2=O (stereo partly drawn),parasite load remaining,[1],83.7% (inactive) and 77.8% (inactive)
same,viability,[1],75.2% and 91.3%
same,red/green cell ratio (normalised),[2],0.96 (inactive)
same,normalised cell number,[2]; [18],1.03
same,normalised cell number,[2]; [19],0.99
same,outcome,[3],inactive
same,outcome,[4],inactive
same,outcome,[5],inactive
same,outcome,[6],inactive
same,outcome,[7],inactive
same,outcome,[8],inactive
same,outcome,[9],inactive
same,fold change,[10]; [20],1.01 (inactive)
same,fold change,[10]; [21],1.48
same,cell count,[10]; [22],10400
same,cell count,[10]; [23],10300
CCCCS(=N)(=O)CCC(N)C(=O)O (stereo not drawn),period change,[11],-0.105 h (inactive)
same,inhibition,[12],1% (inactive)
same,fluorescence ratio (interference),[13],1 (inactive)
same,red/green cell ratio (normalised),[2],0.93 (inactive)
same,normalised cell number,[2]; [18],0.89
same,normalised cell number,[2]; [19],0.83
same,outcome,[3],inactive
same,outcome,[4],inactive
same,outcome,[14],inactive
same,outcome,[5],inactive
same,outcome,[6],inactive
same,outcome,[7],inactive
same,outcome,[8],inactive
same,outcome,[9],inactive
same,fold change,[10]; [20],0.991 (inactive)
same,fold change,[10]; [21],1.82
same,cell count,[10]; [22],9560
same,cell count,[10]; [23],9650
same,outcome,[15],inactive
same,z-score,[16],-0.42 (inactive)
CC1=C(C(=O)O)N2C(=O)[C@@H](NC(=O)C(N)c3ccccc3)[C@H]2SC1 (stereo partly drawn),period change,[11],0.02 h (inactive)
same,parasite load remaining,[1],96% (inactive) and 49.4% (inactive)
same,viability,[1],72.1% and 86.5%
same,inhibition,[12],-4% (inactive)
same,fluorescence ratio (interference),[13],0.9 (inactive)
same,red/green cell ratio (normalised),[2],1.15 (inactive)
same,normalised cell number,[2]; [18],1.06
same,normalised cell number,[2]; [19],1.23
same,outcome,[4],inactive
same,outcome,[14],inactive
same,outcome,[5],inactive
same,outcome,[7],inactive
same,fold change,[10]; [20],1.03 (inactive) and 0.832 (inactive)
same,fold change,[10]; [21],1.45 and 2.29
same,cell count,[10]; [22],10100 and 11100
same,cell count,[10]; [23],9800 and 13300
same,outcome,[15],inactive
same,z-score,[16],0.41 (inactive)
O=c1ccn([C@@H]2O[C@H](CO)[C@@H](O)[C@H]2O)c(=O)[nH]1,red/green cell ratio (normalised),[2],0.9 (inactive)
same,normalised cell number,[2]; [18],1
same,normalised cell number,[2]; [19],0.9
same,outcome,[3],inactive
same,outcome,[14],inactive
same,outcome,[5],inactive
same,outcome,[17],inactive
same,outcome,[6],inactive
same,outcome,[7],inactive
same,outcome,[9],inactive
O=C1c2c(O)cccc2[C@@H](O[C@@H]2O[C@H](CO)[C@H](O)[C@@H](O)[C@H]2O)c2cc(CO)cc(O)c21,red/green cell ratio (normalised),[2],0.78 (inactive)
same,normalised cell number,[2]; [18],1.12
same,normalised cell number,[2]; [19],0.88
same,fold change,[10]; [20],0.925 (inactive)
same,fold change,[10]; [21],0.87
same,cell count,[10]; [22],8450
same,cell count,[10]; [23],9140
N[C@@H](CO)c1ccccc1,red/green cell ratio (normalised),[2],0.91 (inactive)
same,normalised cell number,[2]; [18],0.97
same,normalised cell number,[2]; [19],0.88
same,fold change,[10]; [20],0.995 (inactive)
same,fold change,[10]; [21],0.434
same,cell count,[10]; [22],5440
same,cell count,[10]; [23],5460
COc1nc(N)nc2c1ncn2C1O[C@H](CO)[C@@H](O)[C@@H]1O (stereo partly drawn),red/green cell ratio (normalised),[2],0.99 (inactive)
same,normalised cell number,[2]; [18],0.92
same,normalised cell number,[2]; [19],0.91
same,fold change,[10]; [20],0.89 (inactive)
same,fold change,[10]; [21],0.801
same,cell count,[10]; [22],7770
same,cell count,[10]; [23],8740
C=C1CC2C3C=C(C)C4=CC(=O)CC[C@]4(C)C3CC[C@]2(C)[C@@]1(OC(C)=O)C(C)=O (stereo partly drawn),red/green cell ratio (normalised),[2],1.26 (inactive)
same,normalised cell number,[2]; [18],0.99
same,normalised cell number,[2]; [19],1.24
same,fold change,[10]; [20],0.949 (inactive)
same,fold change,[10]; [21],1.45
same,cell count,[10]; [22],4400
same,cell count,[10]; [23],4640
CO/N=C(/C(=O)NC1C(=O)N2C(C(=O)O)=C(CSc3nnnn3C)CSC12)c1csc(N)n1 (stereo not drawn),red/green cell ratio (normalised),[2],0.91 (inactive)
same,normalised cell number,[2]; [18],1.17
same,normalised cell number,[2]; [19],1.06
same,fold change,[10]; [20],0.936 (inactive)
same,fold change,[10]; [21],0.695
same,cell count,[10]; [22],9050
same,cell count,[10]; [23],9680
NC(=O)C1CCCN1C(=O)C(Cc1cnc[nH]1)NC(=O)C1CCC(=O)N1 (stereo not drawn),red/green cell ratio (normalised),[2],1.11 (inactive)
same,normalised cell number,[2]; [18],0.94
same,normalised cell number,[2]; [19],1.04
same,fold change,[10]; [20],0.936 (inactive)
same,fold change,[10]; [21],0.922
same,cell count,[10]; [22],8800
same,cell count,[10]; [23],9400
CC12CCC3c4ccc(O)cc4CCC3C1C[C@H](O)[C@@H]2O (stereo partly drawn),red/green cell ratio (normalised),[2],0.97 (inactive)
same,normalised cell number,[2]; [18],0.91
same,normalised cell number,[2]; [19],0.89
same,fold change,[10]; [20],0.999 (inactive)
same,fold change,[10]; [21],0.736
same,cell count,[10]; [22],8330
same,cell count,[10]; [23],8350
O=C(O)c1ccccc1-c1c2cc(I)c(=O)c(I)c-2oc2c(I)c(O)c(I)cc12,red/green cell ratio (normalised),[2],0.52 (inactive)
same,normalised cell number,[2]; [18],0.98
same,normalised cell number,[2]; [19],0.5
same,fold change,[10]; [20],0.927 (inactive)
same,fold change,[10]; [21],0.976
same,cell count,[10]; [22],9160
same,cell count,[10]; [23],9880
CCN(CC)C(=O)C1(c2ccccc2)CC1CN (stereo not drawn),red/green cell ratio (normalised),[2],0.9 (inactive)
same,normalised cell number,[2]; [18],1.08
same,normalised cell number,[2]; [19],0.98
same,fold change,[10]; [20],0.92 (inactive)
same,fold change,[10]; [21],0.893
same,cell count,[10]; [22],8180
same,cell count,[10]; [23],8890
C[C@@H]1CC2C3CCC4=CC(=O)C=C[C@]4(C)[C@@]3(F)[C@@H](O)C[C@]2(C)[C@H]1C(=O)CO (stereo partly drawn),red/green cell ratio (normalised),[2],1.08 (inactive)
same,normalised cell number,[2]; [18],1.08
same,normalised cell number,[2]; [19],1.16
same,fold change,[10]; [20],0.893 (inactive) and 0.821 (inactive)
same,fold change,[10]; [21],0.943 and 1.01
same,cell count,[10]; [22],6390 and 5470
same,cell count,[10]; [23],7160 and 6670
CC(C)(O)c1ccccc1CC[C@@H](SC1(CC(=O)O)CC1)c1cccc(/C=C/c2ccc3ccc(Cl)cc3n2)c1,red/green cell ratio (normalised),[2],1.02 (inactive)
same,normalised cell number,[2]; [18],1.13
same,normalised cell number,[2]; [19],1.16
same,fold change,[10]; [20],0.955 (inactive)
same,fold change,[10]; [21],0.641
same,cell count,[10]; [22],9020
same,cell count,[10]; [23],9450
NC(=O)c1ncn(C2O[C@H](CO)[C@@H](O)[C@H]2O)c1N (stereo partly drawn),red/green cell ratio (normalised),[2],0.89 (inactive)
same,normalised cell number,[2]; [18],1.13
same,normalised cell number,[2]; [19],1
same,fold change,[10]; [20],0.937 (inactive)
same,fold change,[10]; [21],0.793
same,cell count,[10]; [22],9050
same,cell count,[10]; [23],9660
